The campaign covered roughly 2,300 compounds. About 1,700 (74%) were called active. How the calls were made is not given here. The set was probably picked from earlier hits. The list shows a part of the results. Entries with a potency or affinity are not part of this list.
Assay: Confirmatory growth inhibition assay, Mycobacterium tuberculosis H37Rv, absence of glycerol (AID 449764);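 further: growth read after 7 days of incubation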
Conditions: no glycerol; series mostly up to 100 µM

Row | Structure (SMILES) | outcome
1 | O=C(c1ccc(C#Cc2ccccc2)o1)N1CCN(c2ccccn2)CC1 | inactive
2 | O=C(O)Cc1cnc[nH]1 | inactive
3 | Cc1cc(/C=C/C(=O)O)c(C)n1-c1ccc(Cl)cc1 | inactive
4 | O=C(CCN1C(=O)C2C3C=CC(C3)C2C1=O)Oc1ccc2ccccc2c1 (configuration not stated) | inactive
5 | Cc1cc(C2=NNC(=NC3CCCCC3)SC2)c(C)n1-c1c(C)n(C)n(-c2ccccc2)c1=O | inactive
6 | COC(=O)c1cccc(OC(N)=O)c1 | inactive
7 | CCOc1ccc(-n2c(O)c(/C=N/Nc3nnc(C)c(=O)[nH]3)c3ccccc3c2=O)cc1 | inactive
8 | COc1cccc(NC(=O)Nc2nc(SC(C)(C)C)ns2)c1 | inactive
9 | CN(C)S(=O)(=O)c1cccc(NC(=O)CCc2nc3sc4c(c3c(=O)[nH]2)CCCC4)c1 | inactive
10 | Nc1ccc(-c2nc3ccc(-c4nc5ccccc5o4)cc3[nH]2)cc1 | inactive
11 | CC(C)(C)c1nc(SCC(=O)Nc2nc3c(s2)CCCC3)c2ccccc2n1 | inactive
12 | O=C(Nc1cc(Oc2ccccc2)cc([N+](=O)[O-])c1)C12CC3CC(C1)CC(n1cnc(Cl)n1)(C3)C2 | inactive
13 | C/C(=N\NC(=O)c1cc2c(s1)CCC(C)C2)c1ccncc1 (configuration not stated) | inactive
14 | CCC1(c2ccccc2)NC(=O)N(CC(=O)Nc2ccc(S(=O)(=O)NC3=NCCCCC3)cc2)C1=O (configuration not stated) | inactive
15 | Nc1cc(C(=O)OCC(=O)NNC(=O)c2cccs2)ccc1Cl | inactive
16 | CSc1ccc(CNC(=O)C2Cc3cc(S(=O)(=O)N4CCCCC4)ccc3N2C(C)=O)cc1 (configuration not stated) | inactive
17 | Nc1ncc2[nH]cnc2n1 | inactive
18 | CCCc1ccc(OCc2ccccc2)c2c(=O)cc(C(=O)OCC)oc12 | inactive
19 | O=C(COc1cc(O)c2c(=O)c3ccccc3oc2c1)OCc1ccccc1 | inactive
20 | Cc1ccc(NC(=O)C2CCN(S(=O)(=O)c3ccc4c(c3)NC(=O)C(C)S4)CC2)c(Cl)c1 (configuration not stated) | inactive
21 | O=C(c1cc([N+](=O)[O-])ccc1N1CCOCC1)N1CCN(S(=O)(=O)c2cc(Cl)ccc2Cl)CC1 | inactive
22 | COc1ccc2c(C)nc(Nc3nc(C)c(C)c(=O)[nH]3)nc2c1 | inactive

Row | Structure (SMILES) | outcome
23 | COc1ccc(N/C=C/c2nc(SC)nnc2C)cc1 | inactive
24 | COc1ccc(Oc2ccc(N/C=C/C(=O)C(C)(C)C)cc2)cc1 | inactive
25 | CCCOc1ccc(C(=O)c2nc3c(n2O)CCCCC3)cc1 | inactive
26 | CCCc1ncc(CN2CCCC(C(=O)Nc3ccc(-c4cccc(OC)c4)cc3)C2)cn1 (configuration not stated) | inactive
27 | N/C(=N\OC(=O)CCC1CCCC1)c1cccc([N+](=O)[O-])c1 | inactive
28 | Cc1ccccc1C(=O)Nc1ccc(N(C)C)c2ccccc12 | inactive
29 | O=C(N/N=C/c1ccc(Br)s1)c1cccs1 | inactive
30 | CCn1nnc(-c2ccc(N)cc2)n1 | inactive
31 | COc1ccc(C(C(O)C(=O)c2c[nH]c3ccccc23)N2CCN(c3ccc(OC)cc3)CC2)cc1 (configuration not stated) | inactive
32 | COc1ccc(N2CN=C3SCC(=O)N3C2)cc1 | inactive
33 | CCOc1ccc(NC(=S)NC23CN4CN(CN(C4)C2)C3)cc1 | inactive
34 | CCOC(=O)c1ccc(OC(=O)CCCCCN=C(N)N)cc1 | inactive
35 | COc1ccccc1C(=O)NC(=Nc1nc2ccccc2o1)NC(=O)c1ccccc1OC | inactive
36 | O=C(CN1CCN(c2ccc(F)cc2)CC1)N1CCC(Cc2ccccc2)CC1 | inactive
37 | CC(=Nc1ccc(C)c(C)c1)C1=C(O)CSC1=O | inactive
38 | CCOc1ccc(S(=O)(=O)N2CCN(C(=O)c3cc4c(s3)CCCC4)CC2)cc1 | inactive
39 | COc1ccc(-c2ccc(=O)n(Cc3c(F)cccc3Cl)n2)cc1 | inactive
40 | COc1ccc(NC(NC(=O)c2ccc(OC)cc2)C(Cl)(Cl)Cl)cc1 (configuration not stated) | inactive
41 | Cc1nc2ccc(NC(=O)N(C(C)C)C(C)C)cc2s1 | inactive
42 | CCOc1[nH]n(-c2ccccc2)c(=O)c1C=Nc1ccc(OC)cc1 | inactive
43 | O=C(CCN1C(=O)C2CCCCC2C1=O)Nc1nc(-c2ccc(F)c(F)c2)cs1 (configuration not stated) | inactive
44 | O=C(Sc1nnc(-c2ccccc2)o1)N1c2ccccc2Sc2ccccc21 | inactive

Row | Structure (SMILES) | outcome
45 | COc1ccc(OCc2nnc3n2N=C(c2ccccc2)C(CC(=O)O)S3)cc1 (configuration not stated) | inactive
46 | COc1ccc(NC(=O)c2ccc(Cl)c(S(=O)(=O)N3CCc4ccccc4C3)c2)cn1 | inactive
47 | CCOc1ccc(N(C(=O)/C=C/C(=O)Nc2cc(C)on2)C(C(=O)NC2CCCC2)c2ccccc2C)cc1 (configuration not stated) | inactive
48 | CC(C)Cn1[nH]c2c3c(ccc2c1=O)C(=O)c1ccccc1C3=O | inactive
49 | Cc1ccc(C(=O)Nc2cccc(C(F)(F)F)c2)cc1Nc1ncnc2nc[nH]c12 | inactive
50 | Cc1ccc(Cl)cc1N1CCN(Cc2nc3ccsc3c(=O)[nH]2)CC1 | inactive
51 | COc1ccc(-c2cc3ccccc3oc2=O)cc1NC(=O)c1ccc([N+](=O)[O-])o1 | inactive
52 | COc1ccc(N2CCN(c3ccnc4cc(Cl)ccc34)CC2)cc1 | inactive
53 | Fc1ccc(N/N=C2/CC(c3ccccc3)Oc3ccccc32)c(F)c1 (configuration not stated) | inactive
54 | Oc1ccc2cc(Br)ccc2c1CN1CCCC1 | inactive
55 | COc1ccc(-c2nc3ccccn3c2CN2CCN(c3ccccc3F)CC2)cc1 | inactive
56 | CCOC(=O)C(=NC1CCS(=O)(=O)C1)NNc1ccc(Br)cc1 (configuration not stated) | inactive
57 | CCOc1ccc(NC(C)c2cc(Cl)ccc2O)cc1 (configuration not stated) | inactive
58 | Brc1cccc2sc(N3CCN(c4ccccc4)CC3)nc12 | inactive
59 | NC(=O)/C(=N\OC(=O)c1ccco1)c1nc(-c2ccc(Br)cc2)cs1 | inactive
60 | Cc1cccc(C)c1OCC(O)CN1CCC(CN2C(=O)c3cccc4cccc(c34)C2=O)CC1 (configuration not stated) | inactive
61 | CC1(C)SC(=S)N(NC(=O)Nc2cccc3ccccc23)C1N(O)C(=O)Nc1ccccc1 (configuration not stated) | inactive
62 | O=[N+]([O-])c1nn(-c2ccc(Cl)cc2)n(O)c1=NCc1cccnc1 | inactive
63 | CCCCCCC(=O)N/N=C/c1ccc(Br)cc1 | inactive
64 | CCCCCCSc1nsc(NC(=O)CC(C)C)n1 | inactive
65 | COC(=O)Cc1ccc(NC(=S)Nc2ccccn2)cc1 | inactive
66 | CCOc1ccc(NC(=S)Nc2cc(-c3ccccc3)[nH]n2)cc1 | inactive

Row | Structure (SMILES) | outcome
67 | CC(C)c1ccc2nc(N)sc2c1 | inactive
68 | O=C(/C=C/c1ccc(Cl)cc1)N1CCN(c2ccc(Cl)cc2[N+](=O)[O-])CC1 | inactive
69 | COC(=O)c1cc(NC(=O)c2c(F)c(F)c(F)c(F)c2F)cc(C(=O)OC)c1 | inactive
70 | NC(=O)N1CCC2(CC1)NC(=O)N(c1ccccc1)N2 | inactive
71 | O=C(/C=C/c1ccc(OCCCF)cc1)Nc1ccnc(-c2ccncc2)n1 | inactive
72 | Cc1oc(C)c2c(=O)ccc3c(c12)OC(N)=C(C#N)C3c1ccccc1Cl (configuration not stated) | inactive
73 | Cc1nn(C(C)(C)C)c(NC(=O)c2ccc(Cl)cc2Cl)c1Br | inactive
74 | O=C(c1ccccc1)c1nn(-c2ccc(Cl)cc2)cc1C(=O)c1cc2ccccc2oc1=O | inactive
75 | Cc1ccc(F)cc1CNC(=O)c1cc(COc2ccc3ncccc3c2)on1 | inactive
76 | CCN(CC)S(=O)(=O)c1cc(C(=O)Oc2cccc(-c3cnc4ccccc4n3)c2)ccc1Br | inactive
77 | Cc1cc(-n2c(C)cc(C(=O)COc3ccc4ccc(=O)oc4c3)c2C)no1 | inactive
78 | COc1ccc(N/C=C(\C2OC(=O)c3ccccc32)[N+](=O)[O-])cc1 (configuration not stated) | inactive
79 | CC(C)c1nc2scc(-c3ccc(Cl)cc3)c2c(=O)n1N | inactive
80 | NN/C(=C\[N+](=O)[O-])Nc1ccc(Cl)cc1 | inactive
81 | C/C(CC(=O)Nc1ccc2c(c1)OCCO2)=N\NC(=O)c1ccccc1F | inactive
82 | Cc1ccc2c(c1)Oc1ccc(NC(=O)CCl)cc1C(=O)N2 | inactive
83 | CCCc1cc(=O)[nH]c(SCC(=O)N2CCCC2=O)n1 | inactive
84 | O=C(Nc1ccc(-n2cccc2)cc1)C1CC1 | inactive
85 | O=c1c2ccc(Cl)cc2nc(-c2ccc([N+](=O)[O-])cc2)n1O | inactive
86 | COc1ccc(N2CCN(Cc3cc4c(cc3O)CCC4)CC2)cc1 | inactive
87 | C=CCn1c(N)cc(=O)nc1SC(CC)C(=O)Nc1ccc(C(C)=O)cc1 (configuration not stated) | inactive
88 | C[C@H](O)[C@H](O)[C@H]1CNc2nc(N)[nH]c(=O)c2N1 | inactive

Row | Structure (SMILES) | outcome
89 | CCCCc1ccc(NC(=S)N2CCN(c3ncccn3)CC2)cc1 | inactive
90 | COC(=O)Cc1ccc(NC(=O)c2ccc(Br)o2)cc1 | inactive
91 | C=C(C)C1CCC(C)=C1COC(=O)Nc1ccccc1 (configuration not stated) | inactive
92 | Cc1nc(SCC(=O)Nc2ccc(OCc3ccccc3)cc2)n[nH]1 | inactive
93 | COc1ccc(-c2cc3n(n2)CCc2nc4ccccc4n2-3)cc1 | inactive
94 | C/C(=C\C(=O)c1ccccc1)Nc1ccc(Cl)c(Br)c1 | inactive
95 | COc1ccc(/C(O)=C/Sc2nnc(Cc3ccccc3)o2)cc1 | inactive
96 | CCn1c2ccccc2c2cc(NC(=O)CN(C)CC(=O)Nc3ccc(N4CCOCC4)cc3)ccc21 | inactive
97 | C=CCc1cccc2cc(C(=O)OCC(=O)c3ccccc3)c(=O)oc12 | inactive
98 | COc1cc(/C=C2\C(=O)NN(c3ccc(C)cc3)C2=O)cc([N+](=O)[O-])c1O | inactive
99 | O=C1CCC(=O)N1CNc1ccc(Oc2ccccc2)cc1 | inactive
100 | O=C(OCc1ccccc1)c1cccc(-c2nnn(Cc3ccccc3)n2)c1 | inactive
101 | O=C(CSc1n[nH]c(-c2ccccc2)n1)Nc1ccc(Br)cn1 | inactive
102 | CN1CCN2c3ccccc3Cc3ccccc3C2C1 (configuration not stated) | inactive
103 | O=c1c2c3c(sc2nc(N2CCNCC2)n1-c1cccc(Cl)c1)CCCCC3 | inactive
104 | CC(C)(C)c1nc2sc3c(c2c(=O)o1)CCCC3 | inactive
105 | CCCCOC(=O)c1c(C)oc2ccc(NS(=O)(=O)c3ccc4c5c(cccc35)C(=O)N4)cc12 | inactive
106 | COC(OC)c1ccnc(-c2ccc(OC(=O)c3cccs3)cc2)n1 | inactive
107 | CCOc1ccc(OCc2ccc(C(=O)N/N=C(\C)c3ccccn3)cc2)cc1 | inactive

— PubChem BioAssay AID449764 (Southern Research Specialized Biocontainment Screening …, 2010)
